This note sets out measurements from PubChem BioAssay.

A short description of assay [1]: MELAS cybrid and Rieske KO viability enhancers – cell-based, MELAS cybrids, Rieske KO mouse fibroblasts, CellTiter-Glo, primary screen (AID 1508586;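 active = mean z-score across replicates of 1.96 or higher in either the MELAS or the Rieske mutant cell line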;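 note: test concentration not given here; z relative to plate mean and SD of compound and empty wells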). Particulars: low glucose. On the technique in general: ATP-based viability assays read luminescence as a measure of living cells.
The nature of assay [2]: galactose survival enhancers in mitochondrial complex I cybrids – cell-based, galactose medium, ATP luminescence, primary screen (AID 1645843).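 Note: positive z means more ATP and so rescue of galactose-driven cybrid death.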 Particulars: complex I mutant cybrid cells, 72 h, stronger effect = higher value.
The mark [3] stands for this setting: MELAS cybrid survival, CellTiter-Glo 48 h, stronger effect = higher value.
Setting [4] is: Rieske KO mouse fibroblast survival, CellTiter-Glo 72 h.

Molecules are shown by their SMILES. The source made the active and inactive calls.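 Rule for the calls, unless noted: active = z-score of at least 1.8 in each of two replicates, scored against plate mean and spread of sample wells; inactive = the rest.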

`CC(=O)c1cccc(-c2cc3c(n(CC=C(C)C)c2=O)CCN(Cc2cnc(N(C)C)s2)C3)c1`: the z-score in assay [1] (setting [3]) was -0.385 (inactive); in assay [1] (setting [4]) it was 0.11; in assay [2], 0.475 (inactive).
The matching figures for `Cc1cc(-c2cc3c(n(Cc4cccnc4)c2=O)CCN(C(=O)C2Cc4ccccc4O2)C3)ccc1F` (configuration not stated): -0.406 (inactive), 1.95 and -0.785 (inactive).
The matching figures for `CC(=O)c1cccc(-c2cc3c(n(C)c2=O)CCN(C(=O)c2ccc4[nH]c5c(c4c2)CCCC5)C3)c1`: -0.0854 (inactive), -0.491 and -1.45 (inactive).
In the same order, the values of `Cc1ccc2c(-c3cc4c(n(CC5CC5)c3=O)CCN(C(=O)c3ccc5c(c3)OCO5)C4)cccc2n1` are 2.47 (active), 3.71 and -0.54 (inactive).
In the case of `CC(C)[C@@H]1NC(=O)[C@H]2CN(C(=O)c3ccccc3Cl)CCN2C1=O`, the values for the z-score in assay [1] (setting [3]), in assay [1] (setting [4]) and in assay [2] were -0.296 (inactive), -0.445 and 1.57 (inactive), respectively.
The matching figures for `O=C1N[C@@H](Cc2c[nH]c3ccccc23)C(=O)N2C[C@@H](NCc3ccccc3Cl)C[C@@H]12`: -0.311 (inactive), 0.134 and -0.945 (inactive).
The matching figures for `O=c1c(/C=C/c2ccccc2)cc2c(n1Cc1ccccn1)CCN(C1CCOCC1)C2`: -0.0238 (inactive), 0.293 and 0.925 (inactive).
The matching figures for `Cc1ccc(Cl)cc1NC(=O)N[C@H]1C[C@H]2C(=O)N[C@H](C(C)C)C(=O)N2C1`: -0.17 (inactive), 0.0408 and -0.745 (inactive).
For the compound `Cc1ccc(CNC(=O)c2nn(C)c3c2CC(NC2CCN(Cc4ccccc4)CC2)CC3)o1` (configuration not stated), the z-score was 0.347 (inactive) in assay [1] (setting [3]), 0.979 in assay [1] (setting [4]) and -1.23 (inactive) in assay [2].
In the case of `Cc1nc2sccn2c1CN1CCC2(CC1)C(=O)N(CC(C)C)C(=O)N2CCc1ccccc1`, the z-score is -0.397 (inactive) in assay [1] (setting [3]), -0.675 in assay [1] (setting [4]) and 0.34 (inactive) in assay [2].
In the same order, the values of `CCn1nc(C(=O)N2CCCCC2)c2c1CCC(NCc1ccc3c(c1)OCO3)C2` (configuration not stated) are -0.251 (inactive), 0.426 and -1.14 (inactive).
The matching figures for `CCOC(=O)c1nn(Cc2ccccn2)c2c1CN(Cc1ccc(NC(C)=O)s1)CC2`: -0.809 (inactive), -0.0726 and 0.55 (inactive).
As to `COc1cccc2ccc(CN3CCC4(CC3)C(=O)N(CCc3ccccc3)C(=O)N4C)nc12`, the z-score in assay [1] (setting [3]) is -0.413 (inactive); in assay [1] (setting [4]), 1.51; in assay [2], 0.055 (inactive).
The matching figures for `CC[C@@H]1NC(=O)[C@H]2CN(CCC(C)C)CCN2C1=O`: 0.225 (inactive), 0.0851 and -0.555 (inactive).
In the same order, the values of `CC(C)CCN1C(=O)N(C(C)C)C(=O)C12CCN(Cc1ccc(CN3CCCCC3)s1)CC2` are -0.0425 (inactive), -0.0124 and 1.27 (inactive).
The matching figures for `COc1cccc(COC2CN(CCc3ccccc3)C(=O)CN(C(=O)CN3CCOC3=O)C2)c1` (configuration not stated): -0.0866 (inactive), -0.325 and 0.48 (inactive).
For the compound `CCN1CCCC1CNC(=O)c1nn(CCOC)c2c1CN(Cc1c(C)nc3sccn13)CC2` (configuration not stated), the results for the z-score in assay [1] (setting [3]), in assay [1] (setting [4]) and in assay [2] were 0.286 (inactive), -0.16 and -0.87 (inactive), respectively.
As to `O=C(c1nn(Cc2ccccn2)c2c1CN(C/C=C/c1ccco1)CC2)N1CCc2ccccc2C1`, the values for the z-score in assay [1] (setting [3]), in assay [1] (setting [4]) and in assay [2] were -0.442 (inactive), -0.213 and -0.345 (inactive), respectively.
In the same order, the values of `Cc1csc(-c2cc(C(=O)N3CCC(N(C)C)C3)cc(S(=O)(=O)N3CCOCC3)c2)c1` (configuration not stated) are -0.101 (inactive), 0.349 and 0.805 (inactive).
In the same order, the values of `CCn1nc(C(=O)N2CCCC2)c2c1CCC(NCCC1=CCCCC1)C2` (configuration not stated) are 1.1 (inactive), -0.76 and -1.23 (inactive).
The matching figures for `CCc1nc(CNc2cc(C(=O)N[C@H](C)c3ccc(OC)cc3)cc(S(=O)(=O)N(C)C)c2)c(C)[nH]1`: -0.507 (inactive), -0.167 and 0.08 (inactive).
Regarding `COc1ccc(CNC(=O)c2cc(NCc3nc[nH]c3C)cc(S(=O)(=O)N3CCCC3)c2)cc1`, the values for the z-score in assay [1] (setting [3]), in assay [1] (setting [4]) and in assay [2] were -0.477 (inactive), -0.812 and 0.755 (inactive), respectively.
The matching figures for `COc1ccc(CN2C(=O)N(C)C3(CCN(Cc4nc(-c5ccccc5)cs4)CC3)C2=O)cc1`: -0.259 (inactive), -0.0505 and -0.2 (inactive).
In the same order, the values of `CC(C)CCN1C(=O)N(CC(N)=O)C(=O)C12CCN(Cc1nc3ccccc3s1)CC2` are -0.288 (inactive), -0.574 and 0.225 (inactive).
The matching figures for `CN1CCN(S(=O)(=O)c2cc(C(=O)NCC3CCCO3)cc(-c3ccccc3)c2)CC1` (configuration not stated): 0.139 (inactive), 0.37 and -0.515 (inactive).
Regarding `Cc1ccc(-c2cc(C(=O)NCC3CC3)cc(S(=O)(=O)N3CCOCC3)c2)s1`, the z-score in assay [1] (setting [3]) is -0.142 (inactive); in assay [1] (setting [4]), 0.0847; in assay [2] it was 0.15 (inactive).
For the compound `COC(=O)c1c(NC(C)=O)c2cc(NC3CCOCC3)cnc2n1CCc1ccc(OC)cc1`, the z-score in assay [1] (setting [3]) was -0.209 (inactive); in assay [1] (setting [4]), 0.565; in assay [2], 0.445 (inactive).
As for `O=C1[C@@H]2C[C@@H](O)CN2C(=O)[C@H]2CN(Cc3ccc(CN4CCCCC4)s3)CCN12`, the z-score was -0.179 (inactive) in assay [1] (setting [3]), -0.745 in assay [1] (setting [4]) and 0.32 (inactive) in assay [2].
In the same order, the values of `Cc1ccc(-c2cc(C(=O)NCc3c(C)nn(C)c3C)cc(S(=O)(=O)N3CCOCC3)c2)s1` are -0.303 (inactive), -0.219 and 0.42 (inactive).
The matching figures for `Cc1ncc(CNc2cc(C(=O)Nc3cccc(N(C)C)c3)cc(S(=O)(=O)N3CCCC3)c2)[nH]1`: -0.563 (inactive), -0.237 and 0.295 (inactive).
In the same order, the values of `C[C@H]1NC(=O)[C@@H]2C[C@H](NC(=O)c3cnn(-c4ccccc4)c3C(F)(F)F)CN2C1=O` are 0.896 (inactive), -0.434 and -1.26 (inactive).
Consider `CCN1C(=O)N(C)C(=O)C12CCN(Cc1ccc(Oc3ncccn3)cc1)CC2`, for which the results for the z-score in assay [1] (setting [3]), in assay [1] (setting [4]) and in assay [2] were 0.0802 (inactive), -0.536 and 1.74 (inactive), respectively.
As to `CCCc1c(C(=O)N[C@H]2C[C@H]3C(=O)N[C@H](Cc4ccc(O)cc4)C(=O)N3C2)cnn1-c1ccccc1`, the z-score was -0.275 (inactive) in assay [1] (setting [3]), -0.357 in assay [1] (setting [4]) and -1.02 (inactive) in assay [2].
In the same order, the values of `COc1cccc(COC2CN(Cc3ccccn3)C(=O)CN(C(=O)c3ccc(C)s3)C2)c1` (configuration not stated) are -0.406 (inactive), 0.0344 and 0.91 (inactive).
The matching figures for `COc1cc(CN2CCc3c(cc(Cc4ccccc4C)c(=O)n3CC3CC3)C2)ccc1O`: -0.322 (inactive), -0.319 and -1.32 (inactive).
The matching figures for `CCc1nc(CNc2cc(C(=O)Nc3ccc4c(c3)CCC4)cc(S(=O)(=O)NC)c2)c(C)[nH]1`: -0.12 (inactive), -0.343 and 0.065 (inactive).
`COC(=O)c1c(NC(=O)c2cccnc2)c2cc(NCc3ccc4c(c3)CCO4)cnc2n1CC(C)C`: the z-score in assay [1] (setting [3]) was -0.55; in assay [1] (setting [4]), 3.72; in assay [2] it was -1.61 (inactive).
The matching figures for `CCN1C(=O)N(C)C(=O)C12CCN(Cc1cc3oc(C)c(-c4ccccc4)c3cc1OC)CC2`: -0.0202 (inactive), -0.474 and 1.74 (inactive).
The matching figures for `CC(C)=CCNc1cc(C(=O)NCc2cn3ccccc3n2)cc(S(=O)(=O)NC(C)C)c1`: -0.403 (inactive), -0.764 and -0.5 (inactive).
